Active and inactive are the calls of the source.
target: Dihydroorotate dehydrogenase (quinone), mitochondrial (Plasmodium falciparum (isolate 3D7)) (UniProt Q08210); experiment: inhibition of P. falciparum DHODH – biochemical, C-terminal His tag, absorbance 600 nm, primary screen (AID 1175); conditions: PfDHODH enzyme, DCIP absorbance 600 nm; higher = more signal, called active from +8 up or from −8 down;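 further: recombinant parasite enzyme with a five histidine tag at its C terminus; test concentration not given here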
Sequence (Q08210 whole entry, looked up): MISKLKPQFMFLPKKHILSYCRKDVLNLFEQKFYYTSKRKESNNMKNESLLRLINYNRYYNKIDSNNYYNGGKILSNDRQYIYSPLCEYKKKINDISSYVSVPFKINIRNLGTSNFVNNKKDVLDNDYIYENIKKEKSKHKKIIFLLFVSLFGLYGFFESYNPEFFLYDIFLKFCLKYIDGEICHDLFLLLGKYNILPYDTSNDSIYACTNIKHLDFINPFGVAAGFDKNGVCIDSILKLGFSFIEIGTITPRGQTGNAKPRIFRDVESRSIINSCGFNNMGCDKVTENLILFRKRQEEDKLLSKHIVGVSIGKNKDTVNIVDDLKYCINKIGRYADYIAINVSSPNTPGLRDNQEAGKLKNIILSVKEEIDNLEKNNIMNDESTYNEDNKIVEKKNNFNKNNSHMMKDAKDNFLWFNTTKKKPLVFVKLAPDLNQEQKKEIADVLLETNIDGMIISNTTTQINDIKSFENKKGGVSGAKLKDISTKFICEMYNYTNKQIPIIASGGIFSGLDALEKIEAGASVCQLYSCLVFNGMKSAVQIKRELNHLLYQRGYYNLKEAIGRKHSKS

Composite z-score, inactive:
COc1cc(OC)c(C(O)C2C=CC3C(=O)NC(=O)C3N2Nc2ccccn2)cc1Br (stereo unspecified) 0.412
C=CCNC(=O)[C@@H]1[C@H]2C(=O)O[C@H](c3ccccc3)[C@H](c3ccccc3)N2[C@H](c2ccc(OCCO)cc2)[C@@]12C(=O)N(C(=O)OCCOC)c1ccc(C#CCC(C(=O)OC)C(=O)OC)cc12 -1.27
COC(=O)c1c(CC[C@@H](CO)NC(=O)NCCc2c[nH]c3ccccc23)oc(C(=O)Cc2ccccc2)c1C(=O)OC -2.63
O=C(O)[C@H](Cc1ccccc1)n1cc(-c2ccccc2)nn1 -0.0341
CC(C)NC(=O)[C@@]1(Cc2ccccc2I)c2ccccc2C(=O)N(Cc2ccccc2Cl)[C@H]1c1ccc(CO)cc1 0.0754
CC(C)=CCCC(C)=CC(O)C1C=CC2C(=O)N(c3ccccc3)C(=O)C2N1Nc1ccc(C(C)C)cc1 (stereo unspecified) 0.484
[N-]=[N+]=NCc1ccccc1[C@H]1OC(c2ccc(OCCCO)cc2)=N[C@@]1(Cc1ccccc1)C(=O)N1CCCCC1 0.451
CC(C)N1CC=CC23O[C@@H]4C=CCOC(=O)[C@@H]4[C@H]2C(=O)N(CCCCCO)[C@@H]3C1=O (stereo partly specified) -1.85
CCOC(=O)[C@H]1C/C=C/C[C@H](C(=O)OCC)C(=O)O[C@H]2[C@@H](OC)O[C@H](CO)[C@@H](OC(=O)c3ccc(Br)cc3)[C@@H]2OC1=O -1.88
O=C(O)[C@H]1C[C@H]2C(=O)N3CCC[C@H]3C(=O)N2[C@H]1c1ccc(O)cc1 -0.453
[N-]=[N+]=Nc1ccccc1C[C@@]1(C(=O)N2CCCCC2)N=C(c2ccc(OCCCO)cc2)O[C@@H]1c1ccccc1N=[N+]=[N-] -0.0853
CCOC(=O)C1=CC[C@@H](c2ccccc2)N(S(=O)(=O)c2ccc(C)cc2)[C@H]1c1ccc(CC)cc1 0.207
O=C1[C@H]2C=C(Br)[C@H](C[C@@H]2OCCCCCCO)[C@@]12CO2 0.571
COc1cc2c(cc1O)C(c1cccs1)N(Cc1ccc([N+](=O)[O-])o1)CC2 (stereo unspecified) -4.93
CCCNC(=O)[C@@]1(Sc2ccc(C)cc2)CC(=O)N(Cc2ccccc2C(F)(F)F)[C@@H]1c1ccc(CO)cc1I -0.469
O=C1OCCC=C[C@H]2OC34C=CCN(Cn5nnc6ccccc65)C(=O)[C@H]3N(CCO)C(=O)[C@@H]4C12 (stereo partly specified) -1.15
C=CCNC(=O)[C@@H]1[C@H]2C(=O)O[C@H](c3ccccc3)[C@H](c3ccccc3)N2[C@H](c2ccc(OCCO)cc2)[C@@]12C(=O)N(C(=O)OCCOC)c1ccc(C#CCNC(N)=O)cc12 -0.132
CCCC1(C(=O)OC)C=C2C(=C(c3ccccc3)C(=O)C2C)CN1 (stereo unspecified) -1.68
O=C1O[C@@H](c2ccccc2)[C@@H](c2ccccc2)N2[C@@H](c3ccc(OCCO)cc3)[C@]3(C(=O)Nc4ccc(C#CCCO)cc43)[C@@H](C(=O)NC[C@H](O)c3ccccc3)[C@H]12 1.47
COc1ccc(CCNC(=O)[C@@]2(c3ccc([N+](=O)[O-])cc3)CC(=O)N(CC34CC5CC(CC(C5)C3)C4)[C@@H]2c2ccc(CO)cc2I)cc1 0.387
COc1ccc([C@H]2C[C@H]3C(Br)=C[C@@]2(CO)C(=O)[C@]32CO2)cc1 -0.174
O=C(NC1CC1)[C@@H]1c2ccccc2C(=O)N(Cc2cc(F)cc(C(F)(F)F)c2)[C@H]1c1ccc(CO)cc1 -0.323
COC(=O)[C@@]1(Cc2ccc(OC)cc2)[C@H]2c3cc(C(=O)N4CCCC4)n(CCCNc4ncc(C(F)(F)F)cc4Cl)c3C[C@H]2CN1C(=O)c1ccccc1 -0.199
CO[C@H]1O[C@H](CO)[C@@H](OC(=O)Nc2ccc(Oc3ccccc3)cc2)[C@H](OC(=O)Nc2ccc3c(c2)OCO3)[C@@H]1OC(=O)Nc1ccc2c(c1)OCO2 0.0357
C=C(CCCC)/C(=C/C[C@H](OC(C)=O)c1ccccc1OCCO)c1cnc2ccccc2c1 -5.76
CC(C)(C)OC(=O)CC[C@@]1(C(=O)N2CCCCC2)N=C(c2ccc(OCCCO)cc2)O[C@@H]1c1ccccc1 -0.159
O=C(CS)NCCCCCNC(=O)[C@@H]1C[C@@H]2C(=O)NCC(=O)N2[C@@H]1c1ccc(O)cc1 0.424
CCCCN1CC=CC23O[C@@H]4/C=C\CCCOC(=O)C4[C@H]2C(=O)N(CCCCCO)[C@@H]3C1=O (stereo partly specified) -0.757
COc1ccc(C(=O)Nc2cccc(CN3C(=O)[C@]4(O[C@H](CCn5cc(CCO)nn5)[C@@H]([Si](C)(C)c5ccc(OC)cc5)[C@@H]4C)c4ccccc43)c2)cc1 2.2
Cc1ccc(S[C@]2(C(=O)NCC(C)C)CC(=O)N(Cc3cc(C(F)(F)F)cc(C(F)(F)F)c3)[C@@H]2c2ccc(CO)cc2)cc1 -0.099
[N-]=[N+]=NCc1ccccc1[C@@H]1OC(c2ccc(OCCCO)cc2)=N[C@]1(CCS(=O)(=O)c1ccccc1)C(=O)N1CCOCC1 -4.67
CS(=O)(=O)CCOC(=O)C1=CC(CCCO)=CC(C2CC2)N(Cc2cc3c(cc2Br)OCO3)C=C1C(=O)OCCS(C)(=O)=O (stereo unspecified) -1.5
C=CC[C@]12N=C(c3ccc(OCCCO)cc3)O[C@H]1c1ccccc1N(CCS(=O)(=O)c1ccccc1)C2=O 0.0191
CC1CC/C=C\[C@H]2OC34C=CCN(Cn5nnc6ccccc65)C(=O)[C@H]3N(CCCCCO)C(=O)[C@@H]4C2C(=O)O1 (stereo partly specified) 0.374
C#CCN(C/C=C/c1ccccc1)[C@H](CO)c1ccccc1 0.716
O=C1N(CCS(=O)(=O)c2ccccc2)c2ccccc2[C@@H]2OC(c3ccc(OCCCO)cc3)=N[C@]12Cc1ccccc1 -1.52

From PubChem BioAssay
